# Active and inactive are the calls of the source.
# Assays:
# [1] = binders of probe aFSTL3 on microarray, primary screen, stem cell growth factor project, biochemical, small-molecule microarray, fluorescence 635/667 (AID 1064); settings: higher = more signal;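 also: measures binding of the biotinylated anti-FSTL3 antibody to printed compounds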
# [2] = binders from COS7 lysate, DM2A8 probe, primary screen, torsin A project, cell lysate, small-molecule microarray, fluorescence 635/667 (AID 1065); settings: higher = more signal, COS7 lysate expressing mutant human TOR1A
# [3] = binders of probe aFGF2 on microarray, primary screen, stem cell growth factor project, biochemical, small-molecule microarray, fluorescence 635/667 (AID 1067); settings: higher = more signal;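 also: measures binding of biotinylated aFGF2 protein to printed compounds on slides; z-score merges feature fluorescence and signal-to-noise across triplicate slides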
# [4] = binders of probe aFGF10 on microarray, primary screen, stem cell growth factor project, biochemical, small-molecule microarray, fluorescence 635/667 (AID 1071); settings: higher = more signal;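 also: score merges 667 nm spot intensity and signal to noise from triplicate slides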
# [5] = biological target: Neurogenic locus notch homolog protein 2 (Homo sapiens) (UniProt Q04721); experiment: Notch2 binders on small-molecule microarrays, primary screen, biochemical, small-molecule microarray, 635 nm fluorescence, stem cell growth factors (AID 1073); settings: Notch2 binding, higher = more signal
# [6] = biological target: Pro-neuregulin-1, membrane-bound isoform (Homo sapiens) (UniProt Q02297); experiment: NRG1 binders on small-molecule microarrays, primary screen, psychiatric disease protein project, biochemical, small-molecule microarray, fluorescence 635/667 (AID 1075); settings: NRG1 binding, 635 nm fluorescence, higher = more signal;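 also: score combines 667 nm spot fluorescence with signal to noise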
# [7] = system: Neuregulin-1 EGF-like domain; experiment: binders of neuregulin-1 EGF-like domain, primary screen, biochemical, small-molecule microarray, 635 nm fluorescence (AID 1081); settings: small-molecule microarray binding, higher = more signal;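 also: binding of the protein to compounds printed on small-molecule microarray slides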
# [8] = FRG1 promoter luciferase signal modulators, primary screen, FRG1 inhibition for FSHD, cell-based, C2C12 myotubes, firefly/Renilla luciferase, luminescence (AID 1084); settings: higher = more signal, called active from +8 up or from −8 down
# [9] = binders of probe aFST on microarray, primary screen, stem cell growth factor project, biochemical, small-molecule microarray, fluorescence 635/667 (AID 1086); settings: higher = more signal;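 also: score merges 667 nm fluorescence with signal-to-noise of each printed compound spot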
# [10] = binders of probe aHhip on microarray, primary screen, stem cell growth factor project, biochemical, small-molecule microarray, fluorescence 635/667 (AID 1087); settings: higher = more signal;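 also: score merges spot fluorescence at 667nm with spot signal to noise ratio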
# Sequence of Pro-neuregulin-1, membrane-bound isoform (Homo sapiens) (Q02297 whole entry, looked up, the tested form may be a part, canonical isoform): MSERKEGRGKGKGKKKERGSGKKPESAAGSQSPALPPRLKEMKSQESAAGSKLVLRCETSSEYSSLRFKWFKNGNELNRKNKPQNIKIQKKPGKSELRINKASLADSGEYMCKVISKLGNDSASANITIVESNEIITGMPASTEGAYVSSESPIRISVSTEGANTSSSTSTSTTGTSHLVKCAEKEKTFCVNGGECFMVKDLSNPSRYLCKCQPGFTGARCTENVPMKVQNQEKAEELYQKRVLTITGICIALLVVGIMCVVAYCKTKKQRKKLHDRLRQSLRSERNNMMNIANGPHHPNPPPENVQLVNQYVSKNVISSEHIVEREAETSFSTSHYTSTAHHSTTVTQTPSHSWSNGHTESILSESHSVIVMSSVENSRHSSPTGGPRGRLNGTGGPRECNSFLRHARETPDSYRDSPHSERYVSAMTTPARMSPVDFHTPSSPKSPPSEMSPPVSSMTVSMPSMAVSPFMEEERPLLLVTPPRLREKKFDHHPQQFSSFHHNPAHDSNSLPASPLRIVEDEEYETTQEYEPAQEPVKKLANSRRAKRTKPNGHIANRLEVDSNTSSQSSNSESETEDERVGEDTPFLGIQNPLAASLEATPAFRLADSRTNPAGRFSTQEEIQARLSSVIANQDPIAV
# Sequence of Neurogenic locus notch homolog protein 2 (Homo sapiens) (Q04721 whole entry, looked up, canonical isoform): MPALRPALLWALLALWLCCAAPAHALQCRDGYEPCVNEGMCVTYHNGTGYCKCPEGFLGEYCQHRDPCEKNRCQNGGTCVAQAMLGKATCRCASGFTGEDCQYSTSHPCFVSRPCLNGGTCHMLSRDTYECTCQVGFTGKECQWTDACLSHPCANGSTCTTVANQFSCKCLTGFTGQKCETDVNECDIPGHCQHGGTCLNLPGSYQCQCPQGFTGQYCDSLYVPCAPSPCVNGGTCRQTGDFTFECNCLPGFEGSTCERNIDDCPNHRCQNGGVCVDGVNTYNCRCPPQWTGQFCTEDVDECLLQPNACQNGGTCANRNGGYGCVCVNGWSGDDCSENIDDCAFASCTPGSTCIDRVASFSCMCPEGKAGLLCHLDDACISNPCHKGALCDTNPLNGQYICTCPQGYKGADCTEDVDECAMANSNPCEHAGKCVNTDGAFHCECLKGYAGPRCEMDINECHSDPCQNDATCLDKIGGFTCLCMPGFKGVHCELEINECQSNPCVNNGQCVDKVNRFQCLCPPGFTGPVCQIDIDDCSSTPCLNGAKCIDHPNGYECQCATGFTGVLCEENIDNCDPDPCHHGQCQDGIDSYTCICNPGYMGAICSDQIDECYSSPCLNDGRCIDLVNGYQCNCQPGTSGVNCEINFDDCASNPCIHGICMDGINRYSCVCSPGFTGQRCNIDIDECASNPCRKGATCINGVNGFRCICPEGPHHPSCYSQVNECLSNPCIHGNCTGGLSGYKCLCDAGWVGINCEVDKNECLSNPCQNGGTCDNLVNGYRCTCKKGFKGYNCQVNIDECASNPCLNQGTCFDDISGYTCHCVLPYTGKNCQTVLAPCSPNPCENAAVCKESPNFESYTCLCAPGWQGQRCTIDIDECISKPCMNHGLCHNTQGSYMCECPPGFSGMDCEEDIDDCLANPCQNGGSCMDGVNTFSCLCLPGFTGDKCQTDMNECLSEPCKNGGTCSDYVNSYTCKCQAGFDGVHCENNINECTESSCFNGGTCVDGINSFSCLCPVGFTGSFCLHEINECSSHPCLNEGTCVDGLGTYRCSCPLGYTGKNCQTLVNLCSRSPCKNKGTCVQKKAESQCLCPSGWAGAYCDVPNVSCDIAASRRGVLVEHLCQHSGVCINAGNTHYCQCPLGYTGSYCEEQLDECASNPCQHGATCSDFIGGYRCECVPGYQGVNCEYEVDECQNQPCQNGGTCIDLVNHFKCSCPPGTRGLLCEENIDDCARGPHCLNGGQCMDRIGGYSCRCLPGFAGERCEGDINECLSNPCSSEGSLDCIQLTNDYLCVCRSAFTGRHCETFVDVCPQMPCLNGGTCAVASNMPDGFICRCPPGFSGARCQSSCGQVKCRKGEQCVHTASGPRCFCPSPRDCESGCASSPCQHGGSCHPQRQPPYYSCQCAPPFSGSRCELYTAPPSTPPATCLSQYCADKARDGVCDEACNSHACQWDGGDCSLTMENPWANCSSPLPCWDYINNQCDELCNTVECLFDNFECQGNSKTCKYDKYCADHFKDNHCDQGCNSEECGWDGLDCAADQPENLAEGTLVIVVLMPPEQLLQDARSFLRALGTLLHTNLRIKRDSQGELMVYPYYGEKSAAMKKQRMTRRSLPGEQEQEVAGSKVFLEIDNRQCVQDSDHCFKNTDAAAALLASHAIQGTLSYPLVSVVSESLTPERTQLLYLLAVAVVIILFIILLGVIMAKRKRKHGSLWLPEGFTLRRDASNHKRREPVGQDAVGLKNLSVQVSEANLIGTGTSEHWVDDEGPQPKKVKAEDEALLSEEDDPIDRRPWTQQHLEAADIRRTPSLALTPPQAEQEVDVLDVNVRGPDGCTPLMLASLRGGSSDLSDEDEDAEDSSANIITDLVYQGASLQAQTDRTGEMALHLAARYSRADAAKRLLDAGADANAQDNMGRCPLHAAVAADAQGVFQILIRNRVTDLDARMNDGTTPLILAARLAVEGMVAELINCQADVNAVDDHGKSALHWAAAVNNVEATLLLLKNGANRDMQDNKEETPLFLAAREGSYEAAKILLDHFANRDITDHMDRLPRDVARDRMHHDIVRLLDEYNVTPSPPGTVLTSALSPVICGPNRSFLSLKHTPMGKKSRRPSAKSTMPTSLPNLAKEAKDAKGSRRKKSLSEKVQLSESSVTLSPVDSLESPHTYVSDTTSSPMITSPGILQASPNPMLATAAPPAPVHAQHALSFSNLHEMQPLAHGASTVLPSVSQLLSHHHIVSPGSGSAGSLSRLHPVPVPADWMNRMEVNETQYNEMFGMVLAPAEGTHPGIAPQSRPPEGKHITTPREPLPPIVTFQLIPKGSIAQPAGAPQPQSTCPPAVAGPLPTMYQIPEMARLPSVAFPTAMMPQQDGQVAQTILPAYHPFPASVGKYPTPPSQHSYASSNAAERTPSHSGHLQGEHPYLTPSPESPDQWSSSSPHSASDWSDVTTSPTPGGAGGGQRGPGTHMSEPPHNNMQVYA
SMILES,composite z-score [1],composite z-score [2],composite z-score [3],composite z-score [4],composite z-score [5],composite z-score [6],composite z-score [7],z-score [8],composite z-score [9],composite z-score [10]
[N-]=[N+]=Nc1ccccc1C[C@]1(C(=O)NCC(O)CO)COC(c2ccc(OCCCO)cc2)=N1 (stereo not given in full),0.502,0.475,0.0154,0.859,-0.33,1.43,1.14,2.1 (inactive),0.255,-0.0994
C=C[C@@H](CO)N(Cc1ccc(OC)cc1)S(=O)(=O)c1ccc(Br)cc1,-0.142,0.368,-0.13,0.332,-0.185,0.0749,0.996,-4.18 (inactive),-0.446,-0.134
COc1ccc(CCNC(=O)[C@@]2(c3ccc([N+](=O)[O-])cc3)CC(=O)N(C3CCCCC3)[C@@H]2c2ccc(CO)cc2)cc1,0.376,0.409,0.0598,0.325,0.58,1.54,1.23,-0.517 (inactive),0.602,0.177
COCCCNC(=O)[C@@]1(CCC(=O)OC(C)(C)C)N=C(c2ccc(OCCCO)cc2)O[C@H]1c1ccccc1N=[N+]=[N-],0.913,1.5,0.0999,1.14,1.41,1.9,1.4,2.62 (inactive),1.03,0.0053
O=C(NCCN1CCOCC1)[C@@H]1c2ccccc2C(=O)N(Cc2ccccc2Cl)[C@H]1c1ccc(CO)cc1,-0.138,-0.483,-0.15,-0.758,-0.922,0.923,1.32,-2.41 (inactive),0.263,-0.391
COCC(=C=CC[C@H](O)c1ccc(CO)o1)CCO,-0.254,-0.0406,0.0154,0.553,-0.234,1.19,1.23,0.461 (inactive),0.51,0.382
COc1cc2c(cc1O)C(C1CC1)N(C)CC2 (stereo not given),0.646,-0.616,-0.104,-0.874,-0.531,0.63,-0.197,0.0877 (inactive),-0.406,-0.0994
O=C1OCCC/C=C\[C@H]2OC34C=CCN(c5ccc6ccccc6c5)C(=O)[C@H]3N(CCO)C(=O)[C@@H]4C12 (stereo not given in full),0.24,-0.514,-0.159,-0.818,-1.23,1.6,1.04,0.751 (inactive),-0.667,-0.423
O[C@@H](Cc1ccccc1)[C@@H](/C=C/C1CC1)N(CC#Cc1ccccc1)Cc1ccccc1Br,1.53,-0.614,-0.157,-0.763,-0.836,-0.0422,-0.0401,-0.507 (inactive),-0.221,-0.19
COc1ccc([Si](C)(C)[C@H]2[C@H](CC(=O)N3Cc4ccccc4C[C@H]3CO)O[C@@]3(C(=O)N(Cc4ccc(N5CCOC5=O)cc4)c4ccccc43)[C@@H]2C)cc1,-0.315,0.443,-0.0583,0.345,0.236,0.744,1.1,-4.08 (inactive),0.315,-0.0296
COCCOC(=O)N1C(=O)[C@@]2(c3cc(C#CCCO)ccc31)[C@H](c1ccc(OCCO)cc1)N1[C@H](c3ccccc3)[C@H](c3ccccc3)OC(=O)[C@H]1[C@@H]2C(=O)Nc1nc2ccccc2s1,0.878,0.68,0.0943,0.575,0.586,0.222,1.1,2.92 (inactive),1.24,0.547
COc1cc(OC)c(C(O)C2C=CC3C(=O)N(Cc4ccccc4)C(=O)C3N2n2cnnc2)cc1Br (stereo not given),-0.245,2.19,-0.0131,0.919,0.36,1.32,1.12,0.569 (inactive),1.35,-0.0645
COCCOC(=O)N1C(=O)[C@@]2(c3ccccc31)[C@H](c1ccc(O)cc1)N1[C@H](c3ccccc3)[C@H](c3ccccc3)OC(=O)[C@H]1[C@@H]2C(=O)N1CCN(c2ncccn2)CC1,-0.224,0.23,0.0019,0.644,0.618,0.647,1.07,-1.27 (inactive),-0.165,-0.0903
COc1cccc(C)c1NC(=O)O[C@H]1[C@H](OC(=O)Nc2ccccc2-c2ccccc2)[C@H](OC(=O)Nc2ccccc2-c2ccccc2)[C@@H](OC)O[C@@H]1CO,-0.205,0.0513,0.137,0.542,1.46,1.46,1.14,0.379 (inactive),1.48,-0.219
CCCC=C(CCC)[C@@H](NS(=O)(=O)CC12CCC(CC1=O)C2(C)C)c1ccc(C(=O)OC)cc1 (stereo not given in full),-0.126,0.645,0.291,0.375,0.621,0.128,1.09,2.86 (inactive),0.974,0.274
CCCC[C@@H](O)C1=C(COC)C[C@H]2C(=O)N(Cc3ccccc3)C(=O)[C@H]2[C@H]1CO,-1.06,0.0076,-0.0969,0.58,0.395,0.179,0.159,0.646 (inactive),-0.173,-0.0645
CC1CC/C=C\[C@H]2OC34C=CCN(c5ccc(Cl)cc5)C(=O)[C@H]3N(C(C)CO)C(=O)[C@]4(C)C2C(=O)O1 (stereo not given in full),0.0528,-0.591,-0.143,-0.172,-0.807,-0.154,0.886,0.242 (inactive),-0.732,-0.0618

SMILES,composite z-score [1],composite z-score [2],composite z-score [3],composite z-score [4],composite z-score [5],composite z-score [6],composite z-score [7],z-score [8],composite z-score [9],composite z-score [10]
CCCCC(O)C1C=CC2C(=O)N(C)C(=O)C2N1N(c1ccccc1)c1ccccc1 (stereo not given),0.555,1.3,0.0748,0.0636,1.14,1.25,0.999,0.667 (inactive),0.701,0.0497
CN(C)CCCCCCNC(=O)[C@@H]1C[C@@H]2C(=O)N3CCC[C@H]3C(=O)N2[C@@H]1c1cccc(OCCO)c1,0.117,2.09,0.1,1.11,0.623,0.755,1.48,3.21 (inactive),0.518,-0.0296
CC(C)N1C(=O)C[C@@](C(=O)O)(c2ccc([N+](=O)[O-])cc2)[C@H]1c1ccc(CO)cc1,1,0.208,-0.031,0.117,-0.436,0.425,1.04,0.161 (inactive),-0.322,0.0373
CC(C)C(CO)N1C(=O)[C@@H]2C3C(=O)OCCC/C=C\[C@H]3OC23C=CCN(Cn2nnc4ccccc42)C(=O)[C@@H]13 (stereo not given in full),0.314,-0.665,-0.148,-0.323,-0.72,1.88,0.476,0.0182 (inactive),0.013,-0.306
CCCCC(CC)C(O)C1C=CC2C(=O)N(C)C(=O)C2N1Nc1ccccc1 (stereo not given),-0.245,0.0145,-0.0454,0.264,0.846,0.517,1.16,-0.373 (inactive),0.388,-0.0994
C=CCNC(=O)[C@@H]1[C@H]2C(=O)O[C@H](c3ccccc3)[C@H](c3ccccc3)N2[C@H](c2ccccc2OCCO)[C@@]12C(=O)Nc1ccc(C#CCCO)cc12,-0.501,0.143,0.0013,0.0379,0.611,0.99,1.19,-0.452 (inactive),0.954,0.154
CN(C)C(=O)[C@@]1(Cc2ccccc2)N=C(c2ccc(OCCCO)cc2)O[C@H]1c1ccccc1,0.558,0.459,0.133,1.24,1.5,1.18,1.29,-1.57 (inactive),0.889,0.28
CCCCC=C[C@@H](NC(=O)OCc1ccccc1Cl)c1ccccc1,0.983,0.199,0.583,0.711,1.59,1.51,1.19,1.31 (inactive),2.81,0.996
COC(=O)[C@]1(CCS(=O)(=O)c2ccccc2)N=C(c2ccc(OCCCO)cc2)O[C@@H]1c1ccccc1N=[N+]=[N-],0.48,0.619,0.136,0.898,1.53,1.79,1.37,1.89 (inactive),1.15,0.0102
CC(C)N1CC=CC23O[C@@H]4C=CCCOC(=O)C4[C@H]2C(=O)N(CCCO)[C@@H]3C1=O (stereo not given in full),-0.339,-0.0962,-0.12,-0.458,-0.693,-0.491,0.059,-0.395 (inactive),0.002,0.0505
CCCCC[C@H]1OC[C@@]23C=C(Br)[C@@H](CC12)[C@@]1(CO1)C3=O (stereo not given in full),-0.41,0.878,-0.2,-0.112,-0.308,-0.556,-0.497,0.201 (inactive),-0.252,-0.132
O=C(C1N=C(c2ccc(OCCCO)cc2)N(c2ccccc2)O1)N1CCCCC1 (stereo not given),0.819,1.49,0.182,0.938,1.05,1.99,1.36,2.39 (inactive),1.13,-0.0952
O=C1C2C=CC(C(O)C3CC=CCC3)N(Nc3ccccc3)C2C(=O)N1c1ccccc1 (stereo not given),0.877,-0.129,0.122,0.397,1.61,1.3,1.28,-1.16 (inactive),1.89,-0.323
[N-]=[N+]=Nc1ccccc1[C@@H]1OC(c2ccc(OCCCO)cc2)=N[C@]1(Cc1ccccc1)C(=O)N1CCCCC1,0.0153,1,0.122,0.9,1.39,1.37,1.28,-2.33 (inactive),1.46,0.249
CCCC#C[Si](O[C@H](CC)c1cn([C@H](C)c2ccccc2)nn1)(C(C)C)C(C)C,-0.4,1.31,-0.0407,0.468,0.97,0.0607,0.181,0.337 (inactive),0.593,-0.407
C=CCN1C(=O)[C@]2(CCS(=O)(=O)c3ccccc3)N=C(c3ccc(OCCCO)cc3)O[C@@H]2c2ccccc21,-0.104,0.264,0.0109,0.162,0.84,0.445,1.28,-1.9 (inactive),0.454,-0.121

# From PubChem BioAssay
